Source: the supplement of paper PMC6555819

What was measured:
Experiment in all cases: PBM binding z-score (relative to random genomic background probes); higher = stronger binding; sequences stand for … in GC…GCGATTGACAGCGTAGAATGAAGG
[1] = test system: FXR:RXRa (NR concentration 270 nM, RXRa partner concentration 90 nM)
Procedure, shortened: (§1)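 Scanned fluorescence from custom Agilent 4×180K protein-binding microarrays was regression-normalized. Binding z-scores use random background probes as reference. Ligand-free nuclear receptor dimers were incubated on the arrays for 1 h and detected with antibodies against each partner (one per run).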

[2] = test system: LXRa:RXRa (NR concentration 270 nM, RXRa partner concentration 90 nM)
Procedure, shortened: as §1

[3] = test system: LXRa homodimer (NR concentration 270 nM)
Procedure, shortened: as §1

[4] = test system: LXRb:RXRa (NR concentration 270 nM, RXRa partner concentration 90 nM)
Procedure, shortened: as §1

[5] = test system: LXRb homodimer (NR concentration 270 nM)
Procedure, shortened: as §1

[6] = test system: PPARa:RXRa (NR concentration 270 nM, RXRa partner concentration 90 nM)
Procedure, shortened: as §1

[7] = test system: PPARg:RXRa (NR concentration 180 nM, RXRa partner concentration 90 nM)
Procedure, shortened: as §1

[8] = test system: PPARg:RXRa 270nM:90nM, anti-RXR (NR concentration 270 nM, RXRa partner concentration 90 nM)
Procedure, shortened: as §1

[9] = test system: PPARg:RXRa 30nM:10nM, anti-RXR (NR concentration 30 nM, RXRa partner concentration 10 nM)
Procedure, shortened: as §1

[10] = test system: PPARg:RXRa 90nM:30nM, anti-RXR (NR concentration 90 nM, RXRa partner concentration 30 nM)
Procedure, shortened: as §1

[11] = test system: PPARg:RXRa DBDmut IVT, anti-RXR (DBD mutation: RXRa K156A/R161A, NR concentration 270 nM, RXRa partner concentration 90 nM)
Procedure, shortened: as §1

[12] = test system: PPARg:RXRa IVT, anti-PPARg (NR concentration 270 nM, RXRa partner concentration 90 nM)
Procedure, shortened: as §1

[13] = test system: PPARg DBDmut:RXRa IVT, anti-PPARg (DBD mutation: PPARg1 K132A/R137A, NR concentration 270 nM, RXRa partner concentration 90 nM)
Procedure, shortened: as §1

[14] = test system: PPARg DBDmut IVT, anti-PPARg (DBD mutation: PPARg1 K132A/R137A, NR concentration 270 nM)
Procedure, shortened: as §1

[15] = test system: PPARg homodimer (NR concentration 180 nM)
Procedure, shortened: as §1

[16] = test system: PXR:RXRa (NR concentration 270 nM, RXRa partner concentration 90 nM)
Procedure, shortened: as §1

[17] = test system: PXR homodimer (NR concentration 270 nM)
Procedure, shortened: as §1

[18] = test system: RARa:RXR (NR concentration 270 nM, RXRa partner concentration 90 nM)
Procedure, shortened: as §1

[19] = test system: RARa homodimer (NR concentration 270 nM)
Procedure, shortened: as §1

[20] = test system: RARb:RXRa (NR concentration 270 nM, RXRa partner concentration 90 nM)
Procedure, shortened: as §1

Sequence	PBM binding z-score [1]	PBM binding z-score [2]	PBM binding z-score [3]	PBM binding z-score [4]	PBM binding z-score [5]	PBM binding z-score [6]	PBM binding z-score [7]	PBM binding z-score [8]	PBM binding z-score [9]	PBM binding z-score [10]	PBM binding z-score [11]	PBM binding z-score [12]	PBM binding z-score [13]	PBM binding z-score [14]	PBM binding z-score [15]	PBM binding z-score [16]	PBM binding z-score [17]	PBM binding z-score [18]	PBM binding z-score [19]	PBM binding z-score [20]
AGAACGAGGGCATTGAGTTGATAGCACGGGTGGC	0.832	0.491	-0.273	0.0744	-0.545	1.26	1.02	0.78	-0.308	6.55e-05	2.94	2.27	0.115	-0.519	0.179	2.79	9.1	0.267	-0.274	1.87
CAAACTAGGTCACCGGAAGTTCAAAGTCCGCATG	5.16	5.88	4.93	4.26	1.06	5.9	9.18	7.54	5.95	7.54	8.47	9.21	5.32	4.81	7.04	6.19	6.26	5.86	1.72	4.85
GATACAAGGTCAAGGCCAGAGTACGCGTATTGAT	7.16	5.44	1.37	4.03	0.481	5.49	5.86	5.56	2.28	4.41	3.92	4.69	1.01	0.226	2.18	3.85	0.847	4.27	0.975	5.35
CGTCCAAGGTCAATGCTAGGTCGGTGAAAGCATT	5.99	4.42	0.539	3.19	0.14	4.79	3.29	4.06	1.09	2.58	3.27	3.65	-0.723	-0.78	1.98	3.86	0.759	4.18	0.419	4.95
CCTACTAGGCCATCAGGTCATTGATATCAACGTT	2.15	1.63	1.62	2.16	0.844	3.19	3.75	4	2.04	3.5	6.04	5.32	0.857	0.291	1.87	2.04	1.66	2.59	1.47	2.45
CCGACTGGAGCAGAAAGGTTACCATACCATCCGG	0.42	0.894	-0.0298	0.813	-0.611	1.77	1.61	2.5	0.683	2.24	0.54	0.511	-0.716	-0.66	0.708	1.02	-0.102	2.11	-0.788	1.52
ATTTGTAGGTTAGCTGGGGTCATTCAGACTAGGC	4.72	6	4.63	5.23	2.54	5.2	4.29	4.6	2.42	3.79	5.34	5.05	2.63	3.11	4.33	6.6	4.49	5.99	2.49	3.52
TCTCGGTGGACACGAAAGGTCAGAGCTCGACATC	2.46	3.58	2.21	3.1	-0.0844	3.69	1.16	2.93	2.55	2.78	1.22	1.82	-0.273	-0.543	3.39	3.87	0.441	4.59	-0.0957	3.86
ATCGAAAGGTCGACGAGGTGAGTGTACACCGTTT	4.72	3.35	0.236	2.78	0.198	4.42	2.9	3.72	1.14	2.63	1.06	2.45	1.21	0.365	1.48	3.37	1.03	3.93	0.268	3.89
CCGACTGGGCCAGAAAGGTTACCATACCATCCGG	0.387	0.792	-0.182	0.895	-0.545	1.88	0.92	0.91	0.0101	0.541	0.593	0.483	-0.91	-1.13	0.203	0.831	-0.302	1.83	-0.242	1.47
ATCTCTAGGTAACAAGTTCAGTGATAGAGAGGAC	0.623	0.613	0.594	0.524	1.01	1.34	1.67	1.87	1.19	1.53	3.07	2.7	1.93	1.91	1.18	1.7	1.97	0.777	1.13	1.69
TCTAGCAGGCCAGAGGGTCACTCAAGAGGTACGG	0.812	1.03	-0.601	0.926	-1.51	2.39	1.43	2.72	2.09	2.57	0.944	0.645	-0.27	-1.24	0.106	1.57	-0.442	2.03	-0.734	2.09
GGAACGAGGGCAAGTTGATAGAAGAGTTTGATGG	0.705	0.396	-0.176	0.213	-0.242	1.41	1.29	0.969	0.173	0.351	3.6	2.75	-0.45	0.0544	0.482	0.801	0.693	0.45	0.336	2.64
ATCTCTAGGTAACGAGTTCAGTGAAAGAGAGGAC	0.481	0.764	0.708	0.738	0.449	2.04	1.69	1.73	0.509	1.26	4.09	3.44	0.909	0.668	0.806	2.31	2.89	0.857	0.668	1.35
ATTTACGGGTCAACGAGGTTATAGCACGCGTATA	7.58	5.96	2.29	4.93	1.41	6.1	6.73	6.17	3.27	5.21	3.42	4.88	2.57	2.5	2.8	5.6	4.18	5.97	1.69	4.48
